# Where “and” joins values, the source holds several entries; their conditions need not be identical. Identical values can stand only once. Inconclusive results are not listed. Entries that show only a call come without a potency. Some structures have more than one record in an assay (separate samples or runs), and their calls can disagree. Calls of active or inactive are those of the source. Calls come from the whole dose curve; as a rule, active = well fitted cell-killing curve with a large enough effect in the repeat runs; inconclusive = weak or mixed curves, or effect the other way; inactive = no such curve, though single readings can be large or run the other way.
# Test: Caspase-3/7 induction in CHO-K1 cells by small molecules, qHTS cell viability counter screen (AID 1346979); note: nearly all actives have a fitted effect of over 35% in size
# Settings: CellTiter-Fluor fluorescence, 17 h; series mostly up to 92.4 µM; activity change, negative = cytotoxicity: at the top concentration
# Description: National Center for Advancing Translational Sciences [NCATS]
# NIH Chemical Genomics Center [NCGC]
# U.S. Environmental Protection Agency [EPA]
# National Institutes of Environmental Health Sciences [NIEHS]
# National Toxicology Program [NTP]
# U.S. Food and Drug Administration [FDA]
# Apoptosis is a process of programmed cell death and plays a central role in the development of multicellular organisms. It is a highly regulated process and induces cell death by activating caspases, which are the members of cysteine aspartic acid-specific protease (caspase) family. Caspases involved in apoptosis are classified by their mechanism of action as initiator caspases (caspase-2, -8, -9 and -10) and executioner caspases (caspase-3, -6, and -7). Inhibition of apoptosis results in number of cancers, autoimmune diseases, inflammatory diseases and viral infection. To identify small molecule compounds that induce apoptosis, a homogeneous, luminescent Caspase-Glo 3/7 assay was used. Wild type CHO-K1 cells were used to screen Tox21 libraries for identifying caspase-3/7 activity inducers. Also cytotoxicity of the compounds was tested in parallel by measuring the cell viability using CellTiter-Fluor assay system in the same wells.
# Tox21 Assay Protocol Summary:
# CHO-K1 cells were dispensed at 1,500 per well in 5uL of culture medium into white solid bottom 1536-well plates (Corning Life Sciences, Corning, NY) using a Multidrop Combi (Thermo Scientific, Waltham, MA) dispenser. The assay plates were incubated at 37 C and 5% CO2 for 5hr, and then 23nL of compounds dissolved in DMSO and positive control were transferred using a Pintool station (Wako, San Diego, CA). The assay plates were incubated at 37C and 5% CO2 for 17hr. For cytotoxicity read, after 16hr incubation at 37C, 1uL CellTiter-Fluor reagent (Promega Corporation, Madison, WI) was added to each well of the assay plates using Flying Reagent Dispenser (FRD, Aurora Discovery, San Diego, CA). After 1hr incubation at 37C and 5% CO2, the fluorescence signal was quantified using a ViewLux plate reader (PerkinElmer, Shelton, CT).
# Potency is the fitted concentration of half-maximal effect.
Structure (SMILES),Potency,"activity change, negative = cytotoxicity"
O=C(O)c1cc(O)c(O)c(O)c1,30.9 µM (active),
CN(C)CCC(c1ccccc1)c1ccccn1 (stereo not given),inactive,
c1ccc(OCCOc2ccccc2)cc1,inactive,
CCCCCCCCCC,inactive,
C[C@H]1C[C@@H]2[C@H]([C@@H](O)C[C@@]3(C)[C@H]2CC[C@]3(O)C(=O)CO)[C@@]2(C)C=CC(=O)C=C12,inactive,
CC(c1cc2ccccc2s1)N(O)C(N)=O (stereo not given),inactive,
CCCCN(CCCC)CCCC,inactive,
O=C1CCC(N2C(=O)c3ccccc3C2=O)C(=O)N1 (stereo not given),inactive,
C[Si](O[Si](C)(C)C)O[Si](C)(C)C,inactive,
O=C(O)CCCC[C@@H]1SC[C@@H]2NC(=O)N[C@@H]21,inactive,
O=S1(=O)CC=CC1,29.6 µM (active) and inactive,
O=P(OC(CCl)CCl)(OC(CCl)CCl)OC(CCl)CCl,30.5 µM (active),
CCCCCC(N)=O,,-1.11% (inactive)
CC(=O)CC(=O)Nc1ccccc1C,inactive,
O=C(O)c1cc(C(=O)O)cc(S(=O)(=O)O)c1,inactive,
CC(=O)Nc1ccccc1,inactive,
Cc1occc(=O)c1O,inactive,
FC(F)(F)c1ccc(Cl)c(Cl)c1,inactive,
CCC(O)OCCCOC (stereo not given),5.59 µM (active) and inactive,
O=C=NCCCCCCN=C=O,53.3 µM (active) and inactive,

Structure (SMILES),Potency,"activity change, negative = cytotoxicity"
CCCCCCOCCO,inactive,
CCCCC(CC)COC(=O)C(C#N)=C(c1ccccc1)c1ccccc1 (stereo not given),48.6 µM (active) and 18.8 µM (active),
CC(C)c1ccc(S(=O)(=O)O)cc1,inactive,
C=C(C)C(=O)OCCOCCOCCOC(=O)C(=C)C,inactive,
NNc1nncc2ccccc12,43.3 µM (active),-0.255% [at 19 µM] (inactive)
CCCCC(CC)COC(=O)CCCCC(=O)OCC(CC)CCCC (stereo not given),inactive,
O=C(CC(C(=O)OC1CCCCC1)S(=O)(=O)O)OC1CCCCC1 (stereo not given),inactive,
O=[N+]([O-])c1ccc(/C=C/c2ccc([N+](=O)[O-])cc2S(=O)(=O)O)c(S(=O)(=O)O)c1,,-10.8% (inactive)
COc1ccc(NC(C)=O)cc1N,inactive,
OCC(CO)(CBr)CBr,inactive,
O=C(O)c1ccc2c(c1)C(=O)OC2=O,inactive,
C=CCOC(=O)c1ccccc1C(=O)OCC=C,inactive,
Nc1cc([N+](=O)[O-])ccc1O,54.5 µM (active) and 60.8 µM (active),
c1ccc2c(c1)ccc1ccccc12,inactive,
CN(C)CCC(c1ccc(Cl)cc1)c1ccccn1 (stereo not given),,-9.62% (inactive)
CC1CCC2CC1C2(C)C (stereo not given),inactive,
CCCCCCCCCCCCc1ccccc1,inactive,
O=S(=O)(O)c1ccc2ccccc2c1,inactive,
CCOC(=O)NNc1nncc2ccccc12,inactive,

# From PubChem BioAssay (Tox21)
